Rows were chosen to be rich in hits. Some 19% of all compounds tested hit in one or more screens of this group.
IL-1B inflam inh = inflammasome signaling inhibition, IL-1 beta readout | AID 743279 | THP-1 LPS/ATP IL-1B secretion, AlphaLISA, 16 h; active compounds read low | activity change, % at 57.5 µM | 360,000 compounds, 4.7% hits; in the data active means activity change below about -50%; inconclusive means mostly about -30% to -49%
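Secreted IL-1B measured by AlphaLISA bead assay after 16 h compound exposure of THP-1 cells; compounds (final up to 57.5 uM) added 1 h before LPS (250 ng/mL) and ATP (1.25 mM) stimulation; lower signal means less secretion.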
HT1080-NT tox = kills 2HG-producing HT-1080-NT fibrosarcoma cells; HT-1080-NT fibrosarcoma viability, CellTiter-Glo ATP luminescence, 48 h; Potency, µM (top dose mostly 46.1 µM), without a hit: at the top dose activity, negative = less viability, most hits filed as cytotoxic; 360,000 compounds, 1.6% hits; AID 686970;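 further: NT is the 2HG producing partner of a matched IDH1 knockdown line; potency means the concentration at half of the fitted maximal effect; 0% = DMSO-treated cells and -100% = media-only wells without cells; nearly all actives have a fitted effect of over 55% in size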
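A 48-hour cytotoxicity screen used HT-1080-NT cells plated 2 hours before compound delivery. ATP-based CellTiter-Glo luminescence measured viability, normalized to DMSO and no-cell controls.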
DT40 TDP1 no CPT = qHTS for Inhibitors of human tyrosyl-DNA phosphodiesterase 1 (TDP1): qHTS in cells in absence of CPT; 420,000 compounds, 15% hits; AID 686978, 2013; DT40 Tdp1-/- hTDP1 cells, no CPT, ATP luminescence, 48 h; Potency, µM (top dose mostly 46.2 µM), for the others: at the top dose activity change, negative = growth inhibition, actives largely listed as inhibitors; further: potency means the concentration at half of the fitted maximal effect; nearly all actives have a fitted effect of over 55% in size
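Chicken DT40 Tdp1-/- cells complemented with human TDP1, screened without camptothecin (DMSO vehicle only), 400 cells/well. Compounds pin-transferred, cells incubated at 37 °C for at least 48 hr. Growth read as ATP-dependent luminescence (CellTiter-Glo, 30 min at RT).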
HT1080 IDH1KD tx = kills HT-1080 cells with IDH1 knockdown | Potency, µM (series often up to 46.1 µM), for the others: at the top dose activity, negative = toxicity, actives largely listed as cytotoxic | HT-1080 IDH1 knockdown viability, ATP luminescence, 48 h | 360,000 compounds, 2% hits;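 further: potency means the concentration at half of the fitted maximal effect; 0% = DMSO wells and -100% = cell-free medium wells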
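After a 2 h attachment period, IDH1KD HT-1080 cells took pin-transferred compound for 48 h at 37 °C; ATP-based luminescence after 10 min room-temperature reagent incubation reported viability.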
TDP1 cell CPT = DT40-hTDP1 cell growth loss with CPT; chicken DT40 Tdp1-/-;hTDP1 cells + 20 nM CPT, ATP luminescence, 48 h; Potency, µM (doses to about 46.2 µM), for inactives: at the top dose activity change, negative = growth inhibition, hits mostly inhibitors; 420,000 compounds, 12% hits; AID 686979; further: potency means the concentration at half of the fitted maximal effect; nearly all actives have a fitted effect of over 55% in size
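Cell growth measured by CellTiter-Glo luminescence after a minimum 48 h, 37 C compound exposure with 20 nM CPT in Tdp1-knockout DT40 cells stably expressing hTDP1, seeded 400/well; qHTS titration format.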
ELG1 DNA repair = inhibitors of ELG1-dependent DNA repair in HEK293T cells. HEK293T ELG1-luciferase reporter, luminescence, 16 h; DNA damage induced by 5-fluorouridine. Potency, µM (top dose mostly 46.1 µM), for the others: top-dose activity change, negative = inhibition, actives largely listed as inhibitors. 330,000 compounds, 2.3% hits; further: potency means the concentration at half of the fitted maximal effect; nearly all actives have a fitted effect of over 55% in size
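Quantitative HTS, concentration-response format. 2,000 cells/well co-treated with 5-fluorouridine and compound, 16 hr in 5% CO2 at 37 °C; ONE-Glo luminescence read after 30 min.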
* marks the source's active call; other numbers are inactive results; ? = inconclusive; nt = not tested or not shown; ! = a repeat was not active. Unless noted, the call rests on the fitted dose curve; in most records, active means well fitted curve in the direction sought with a large enough effect; inconclusive means small, poorly fitted or top-dose-only effect, or another doubt; inactive means no such curve, though single readings can be large; an effect the other way counts as inactive or inconclusive. Unless noted, on the % scale 0 is the no-effect control and ±100 the full control effect.

SMILES	IL-1B inflam inh	HT1080-NT tox	DT40 TDP1 no CPT	HT1080 IDH1KD tx	TDP1 cell CPT	ELG1 DNA repair
BrCC(Br)(Br)Br	15	-2%	?	11%	9.2µM*	28%
O=C1NC(=O)C2(Cc3ccccc3N3CCCC32)C(=O)N1c1ccccc1 (configuration not stated)	61	-5%	-11%	-4%	0%	6%
c1ccc(-n2ccnc2)cc1	19	26%	-7%	4%	2%	1%
CCN(C(=O)CSc1ncccc1C(=O)Oc1cccc([N+](=O)[O-])c1)c1cccc(C)c1	-55*	0%	?	1%	-10%	10%
CC(C)(C)NCC(O)c1cc(Cl)c(N)c(C(F)(F)F)c1 (configuration not stated)	nt	nt	-16%	nt	14%	nt
Cc1ccccc1OCC(=O)Nc1ccccc1C(=O)OCc1cc(=O)n2nc(C3CC3)sc2n1	nt	nt	1.6µM*	nt	1.6µM*	nt
Cc1cccc(C(C)c2cnc[nH]2)c1C (configuration not stated)	nt	nt	?	nt	27µM*	nt
C[C@]12CCC(=O)C=C1CC[C@@H]1C2[C@H](O)C[C@]2(C)C(=O)CCC12 (some centres not stated)	-14	8%	-10%	0%	1%	25%
CCCCCCCCn1sccc1=O	-107*	6.5µM*	1.2µM*	8.2µM*	0.73µM*	?
CCOC(=O)Nc1ccc2c(c1)N(C(=O)CN(C)C)c1ccccc1CC2	-4	-5%	?	-5%	?	?
CN(C)S(=O)(=O)c1cc(NC(=O)COC(=O)Cc2ccccc2)ccc1Cl	17	0%	18µM*	2%	?	6%
NC(CO)Cc1ccccc1 (configuration not stated)	nt	nt	-21%	nt	-7%	nt
O[C@@H]1[C@H](O)[C@H]2[C@@H](O)CCN2C[C@@H]1O	nt	nt	-2%	nt	11%	nt
O=C1NC(=O)C2(Cc3ccccc3N3CCOCC32)C(=O)N1c1ccccc1 (configuration not stated)	36	?	?	18µM*	?	-13%
CN1C(=O)N(C)C(=O)C2(Cc3cc(NC(=O)c4ccccc4)ccc3N3CCCC32)C1=O (configuration not stated)	17	-3%	8%	0%	-1%	-1%
COc1cc(OC)cc(-c2sc3ccc(OC)cc3c2-c2ccc(OCCN3CCOCC3)cc2)c1	-7	-18%	?	-20%	?	6.5µM*
Nc1nc2c(s1)CCCCCCCCCC2	22	-17%	?	-25%	-19%	?
N#CC1=C(N)Oc2c(c(=O)oc3ccccc23)C1c1cccnc1 (configuration not stated)	6	-12%	8%	6%	-18%	3%
COc1ccccc1N1CCN(Cc2cccc(Br)c2)CC1	11	-9%	?	-3%	?	-12%
CN(C)CCC=C1c2ccccc2CCc2ccccc21	?	?	27µM*!	23µM*	24µM*!	-8%
O=C1NC(=O)C(CCc2ccncc2)(CCc2ccncc2)C(=O)N1Cc1ccc(F)cc1	27	-1%	?	6%	15µM*	11%
O=C(CCN1CC=C(c2ccccc2)CC1)NCc1ccccc1	-5	1%	-29%	-1%	-8%	nt
CCCC[C@@H](C)C[C@@H](C)C(=O)N(C)[C@@H](CC(C)C)C(=O)N[C@H](C(=O)N(C)[C@H](C(=O)N1C[C@@H](O)C[C@H]1C(=O)N1C(=O)C=C[C@@H]1C)C(C)C)C(C)OC(C)=O (some centres not stated)	-113*	0.029µM*	0.0065µM*	0.12µM*	0.037µM*	?
Cc1nnc(NC(=O)c2cccn(Cc3ccc(Cl)cc3)c2=O)s1	nt	nt	-17%	nt	2%	nt
CC1CCN(CCc2nc3ccccc3[nH]2)CC1	-10	0%	-2%	14%	19%	?
SMILES	IL-1B inflam inh	HT1080-NT tox	DT40 TDP1 no CPT	HT1080 IDH1KD tx	TDP1 cell CPT	ELG1 DNA repair
COc1cccc(CNCCc2ccc3c(c2)OCO3)c1OC	-15	0%	?	0%	-35%	?
Cc1ccc(NC(=O)Nc2ccc3nc(N4CCN(C)CC4)cc(C)c3c2)cc1F	nt	nt	4.1µM*	nt	5.2µM*	nt
CC(=O)c1c(O)c(C)c(O)c2c1OC1=Cc3c(c(C)nn3-c3ccccc3)C(=O)C12C (configuration not stated)	36	-3%	16µM*	1%	23µM*	nt
COc1ccc(CCNCc2c(OC)ccc3ccccc23)cc1	-64*	?	13µM*	-24%	13µM*	13%
Cc1ccccc1C1=NCC(=S)Nc2ccc(Cl)cc21	67	8%	?	-2%	?	3%
CCCCn1c(C)c(C(=O)O)c2cc(OC)ccc21	0	5%	-9%	10%	-30%	1%
O=C1C(=O)c2ccccc2-c2ccccc21	-108*	0.92µM*	0.58µM*	1.2µM*	0.52µM*	7.3µM*
COC(=O)C1=C(C(=O)OC)SC2(S1)C(C(=O)OC)=C(C(=O)OC)Sc1c2ssc1=O	-95*	5.2µM*	0.18µM*	1.2µM*	0.092µM*	nt
CCC(=NCc1ccco1)c1c(O)n(C2CCCCC2)c(=O)[nH]c1=O	-1	-14%	?	-5%	23µM*	?
CC(C)CC1C(=O)N(Cc2cn(CC3CCCCC3)nn2)CCS(=O)(=O)N1Cc1ccc(-c2ccc(F)nc2)cc1 (configuration not stated)	-3	-29%	18µM*	-27%	21µM*	nt
COc1ccc(/C=C/C(=O)NC(=S)NCCc2ccc(OC)c(OC)c2)cc1	31	11µM*	?	10µM*	?	-2%
COc1ccc(CCNC(C)CCc2ccc(OC)cc2)cc1 (configuration not stated)	-64*	?	?	-26%	?	-10%
CC(=O)c1ccc2c(c1)C1C(Cl)C(Sc3ccccc3[N+](=O)[O-])CC1C(c1ccccc1)N2 (configuration not stated)	1	-24%	15µM*	-21%	12µM*	?
O=C(CN1CC(c2ccccc2)CC1=O)Nc1ccc(F)cc1 (configuration not stated)	-23	11%	-15%	7%	2.9µM*	-6%
O=C(O)[C@H]1[C@H]2CN[C@H](C(=O)O)[C@H]21	nt	nt	-22%	nt	-6%	nt
